Assay results: ChEMBL document CHEMBL1157539, “Thousands of chemical starting points for antimalarial lead identification” (Nature, 2010)

Experiments:
Format in all cases: functional
Plasmodium falciparum [1] = assay: GSK_TCMDC: Inhibition of Plasmodium falciparum 3D7 in whole red blood cells, using parasite LDH activity as an index of growth. Test compounds present at 2uM
Plasmodium falciparum [2] = assay: GSK_TCMDC: Inhibition of Plasmodium falciparum Dd2 in whole red blood cells, using parasite LDH activity as an index of growth. Test compounds present at 2uM
HepG2 = assay: GSK_TCMDC: Percent inhibition of human HepG2 cell line. Test compounds present at 10uM.

Row | Structure (SMILES) | Inhibition (Plasmodium falciparum [1]) | Inhibition (Plasmodium falciparum [2]) | Inhibition (HepG2)
1 | CN(Cc1cccc(O)c1)C1CCN(c2cc(NC(=O)c3ccc(F)cc3)ccn2)CC1.O=C(O)C(F)(F)F | 94% | 9% | 24%
2 | CNCCNCc1ccc(-c2cccc(-c3nc4cc(F)ccc4[nH]3)c2)cc1.O=C(O)C(F)(F)F | 93% | 1% | 10%
3 | C[C@@H](CNc1ccnc(Nc2ccc3[nH]c(=O)[nH]c3c2)n1)c1ccccc1 | 100% | 1% | 42%
4 | COc1cc(N)cc2sc(N)nc12 | 99% | 99% | 0%
5 | O=C(c1ccccc1[N+](=O)[O-])N(Cc1ccccc1)c1ccccn1 | 91% | 0% | 0%
6 | Cc1cc(NCCC(=O)Nc2ccccc2)nc(NCCOc2ccccc2)n1.O=C(O)C(F)(F)F | 100% | 9% | 5%
7 | COc1ccc(S(=O)(=O)N(c2cc(Br)cc3c2OCC3)S(=O)(=O)c2ccc(OC)c(N3CCN(C)CC3)c2)cc1N1CCN(C)CC1 | 81% | 98% | 67%
8 | CCCCc1ccc2ncc(C(=O)OCC)c(O)c2c1 | 95% | 96% | 3%
9 | Cc1ccc2nc(C)n(C3CCN(C(=O)C4(c5ccccc5)CC4)CC3)c2c1 | 100% | 83% | 8%
10 | CCc1c(C(=O)NC2CCC(N3CCC(c4ccccc4C)CC3)CC2)[nH]c2ccc(Br)cc12 (stereo not drawn) | 100% | 99% | 81%
11 | Brc1ccc(Nc2nc(NCc3ccccc3)c3ccccc3n2)cc1 | 100% | 99% | 24%
